Test results taken from ChEMBL document CHEMBL3988442, “University of Dundee, Small-Polar-MMV Screening Library” (2021).
Screen size: about 53,000 compounds; about 900 (1.7%) showed an effect of 50% or more. Shown is part of a subset that was picked to be rich in strong results.

test system: Mycobacterium tuberculosis; assay: Cornell - Phenotypic assay to identify agents that inhibit growth of Mycobacterium tuberculosis; format: functional; design: scale not given: direction of the effect not stated beside the values; conditions: 10 mM as filed; unlikely as a test dose

SMILES	Percent Effect [%]
CCCC(NC(=O)c1cscc1C)c1nnn[nH]1 (stereo unspecified)	-31.84
CC(C)N1CCO[C@H]2CN(Cc3cc[nH]n3)C[C@H]21.O=C(O)C(F)(F)F.O=C(O)C(F)(F)F	-4.182
CCc1cc(C(=O)N2CCC(c3cc4ncccc4cn3)CC2)no1	-43.86
CC(=O)c1ccc(C(=O)NCc2cccnc2N2CCCC(O)C2)s1 (stereo unspecified)	26.17
Cc1cnn(CC2CCCCN2Cc2nc(N)c3ccccc3n2)c1 (stereo unspecified)	31.76
CC(=O)N1CCC(CCc2ccnc(NC(=O)c3ccccn3)c2)CC1	-18.95
Cn1nc(-c2cccc(Cl)c2)c(Br)c1C(=O)O	24.18
CCS(=O)(=O)N1C[C@H]2CN(CC3CC3)C(=O)[C@H]2C1	-29.96
CNc1cc(CCNS(=O)(=O)c2ccccc2)nc(-c2ccccn2)n1	45.23
Cc1nc2ccccn2c1CC(=O)N[C@@H]1CC[C@@H](N2CCCC2)[C@@H]1O	13.48
CCNC(=O)c1ccc(NC(=O)N(C)Cc2cccn2C)c(C)c1	26.39
CCc1c(O)nc(SC(C)CC)n(-c2ccccc2)c1=O (stereo unspecified)	96.76
Cc1nc(CCNC2CCN(Cc3ccccc3)C2)sc1C (stereo unspecified)	2.096
CN1C[C@@H](C(=O)NC(C)(C)C)[C@@]2(COc3ccc(F)cc3C2=O)C1	28.72
O=C(O)c1c(Cl)ncn1-c1cccc2ccccc12	19.97
Cc1noc2ncc(S(=O)(=O)N3CCCC(C)(C)CC3)cc12	49.9
CCC(CO)NC(=O)Nc1ccc(OCC(F)(F)F)c(C)c1 (stereo unspecified)	-5.78
CC(=O)N1CCN(C(C)c2nnc(CC(C)C)o2)CC1 (stereo unspecified)	3.173
Cc1noc(C)c1CCC(=O)N[C@@H]1CC[C@@H](Oc2cccnc2)[C@@H]1O	15.37
CCc1ccc(-c2ncc3c(n2)N(C)CCN(CCN(C)C)C3=O)cc1	13.52
CC(C)c1cc(CN2CCNCC2)no1	107.4
CCC(CN1CCCCC1)NC(=O)C1(c2cccc(F)c2)CC1.O=C(O)CC(O)(CC(=O)O)C(=O)O (stereo unspecified)	45.73

SMILES	Percent Effect [%]
CCNc1nnc(CCn2nc(C)c(Br)c2C)s1	29.93
O=C(Cc1csc(-c2ccoc2)n1)NCCC(=O)N1CCCCC1	-18.79
Cc1nc(N2CCCC2)nc2c1CCN(Cc1ccoc1)CC2.O=C(O)C(F)(F)F	56.27
CNc1cc(-c2cccc(CN)c2)c2cc[nH]c2n1	80.74
CC(C)CN1C(=O)C2(CCN(Cc3nccs3)C2)c2ccccc21.O=C(O)C(F)(F)F (stereo unspecified)	25.63
CC(C)CCC(=O)N(C)CC(=O)Nc1ccc(Br)cn1	-12.94
CN(Cc1nnc(C2CC2)o1)Cc1ccccc1-c1ccccc1	24.56
O=C(CC1CCCC1)N1CCOC(c2nc(-c3ncccn3)no2)C1 (stereo unspecified)	12.79
Cc1noc(-c2cnc(NC3CC3)nc2-c2ccco2)c1C	21.85
Cc1cc(-c2cnc(N3CCCCCC3)nc2-c2cccnc2C)on1	62.64
O=C(COc1ccccc1)N1CCCC1c1ccc[nH]1 (stereo unspecified)	85.82
O=S1(=O)CCC(S(=O)(=O)c2cccc(S(=O)(=O)N3CCCC3)c2)C1 (stereo unspecified)	4.254
CCCN1CCN(Cc2cc3cc(OCC)ccc3[nH]c2=O)CC1	16.06
Cc1cnc(N2CCc3onc(COc4cccnc4)c3C2)nc1	-20.46
CN(CCc1ccncc1)c1cnn(C)c(=O)c1Br	-2.68
CCc1ccc(CN(Cc2ccccc2)CC(C)CO)nc1 (stereo unspecified)	46.77
CCNC(=O)[C@@H]1C[C@@H](NC(=O)c2cc(C)on2)CN1Cc1ccccn1	-5.653
CCOC(C)c1nc(Cn2cc(C)cn2)cs1 (stereo unspecified)	25.14
Cn1ncc2c(N3CCCN(C(=O)c4ccsc4)CC3)ncnc21	16.86
CCc1ncc2c(n1)CN(Cc1nc(-c3cccs3)no1)CC2	23.26
O=S(=O)(NC1CCCCC12OCCO2)c1ccc2c(c1)OCCO2 (stereo unspecified)	44.93
CS(=O)(=O)c1cccc(OCC(=O)N2CCCC2c2ccc[nH]2)c1 (stereo unspecified)	58.54

SMILES	Percent Effect [%]
CCn1cc2c(n1)C(COC)CN(C(=O)c1ccccn1)C2 (stereo unspecified)	22.8
Cc1cccc(NC2CCN(C(=O)Nc3ccc(F)c(F)c3)CC2)n1	108.1
CCCc1cc(=O)n(CC(=O)NCCOC)c(-n2nc(C)cc2C)n1	61.91
OCC(CO)N1CCCC(Cc2ccnc(Nc3ccccn3)c2)C1 (stereo unspecified)	10.34
c1cc(CN2CCC(Cc3noc(C4CC4)n3)CC2)c2c(c1)OCO2	11.43
COCCC(=O)N1Cc2nc3c(C)c(-c4cccs4)nn3c(O)c2C1	39.74
O=C(NCCC1COc2ccccc2O1)c1ccc(-c2cn[nH]c2)nc1 (stereo unspecified)	4.189
CNC(=O)[C@@H]1CN(C(=O)C(C)C)C[C@H]1c1ccnc(N2CCCC2)n1.Cl	37.07
CNc1ccc(C2CN(c3cc(C)ncn3)CCO2)nc1 (stereo unspecified)	34.11
Cc1noc(C)c1CNCc1nn(-c2ccccc2)c2c1CCC2	-25.17
COc1ccc(-c2cc(C(=O)NCCC(C)C)n(C)n2)cc1	20.81
COCCc1noc(CNC(C)(CO)C2CCCCC2)n1 (stereo unspecified)	19.83
CCNCCOc1ccc(-c2cc(N)nc3[nH]ccc23)cc1	21.99
CO[C@H]1CCN(Cc2nccs2)C[C@@H]1Cc1ccccc1	32.3
Cc1nc(CN2CCc3nc(NC(C)C)nc(C)c3C2)cs1	38.07
Cc1nc(CNc2nc3c(s2)c(C)nn3C)cs1	88.41
O=S(=O)(c1ccccc1Cl)N1CCC2(CC1)OCCS2	36.27
CN(C)CC(=O)N1CC2(CCN(C(=O)Nc3ccccc3)C2)C1.O=C(O)C(F)(F)F	-36.23
COc1cccc(C2CC(=O)Nc3nc(N)sc32)c1OC (stereo unspecified)	76.98
Cc1nn(C)c(Cl)c1C1CCCN1C(=O)c1cnc[nH]1 (stereo unspecified)	8.572
Cc1c(C(=O)N2CCN(c3ncccn3)CC2)n(C)c2ccc(Cl)cc12	45.95
COc1ccc(OC2CCN(c3ccncc3)CC2)cc1	27.59

SMILES	Percent Effect [%]
CC(=O)Nc1nc(C(=O)N2CCC(Nc3cccnn3)CC2)cs1	-42.9
CN(Cc1ccc2c(c1)OCO2)C(=O)c1ccc(C2CCCNC2)cc1 (stereo unspecified)	14.52
Fc1ccc(CNCCn2cccn2)cc1F	-21.78
Cc1n[nH]c(C)c1NC(=O)C1CCCN(C(=O)NCC(C)C)C1 (stereo unspecified)	-0.6091
Cc1nc[nH]c1CN1CCCN(c2nc3ccccc3s2)CC1	3.174
Cc1cnn(C2CCCN(C(=O)CCc3cnn(C)c3)C2)c1 (stereo unspecified)	-9.516
Cl.c1csc(-c2noc(C3CCCNC3)n2)c1 (stereo unspecified)	9.745
CCC(CO)NCc1ccc(-c2ccccc2)o1.Cl (stereo unspecified)	5.639
CCN1c2ccc(-c3cncn3CC(=O)NC(C)(C)C)cc2CC1C.Cl (stereo unspecified)	-3.554
Cc1cc(S(=O)(=O)N2CCCc3cc(Br)ccc32)sc1C(=O)O	32.41
CCN(CC1CCCO1)C(=O)Nc1ccc(OC)c(C)c1 (stereo unspecified)	29.95
O=C(Nc1cccc(OCc2cccc(F)c2)c1)C1COCCO1 (stereo unspecified)	108
O=C(CN(Cc1ccccc1)CC1CCOCC1)Nc1nccs1	42.61
Cc1csc(CN2CCC[C@]3(C[C@H](OCC4CC4)CO3)C2)n1	14.79
CC(=O)Nc1cc(-c2cccc(F)c2F)n[nH]1	22.81
O=C(O)C(F)(F)F.O=C(O)C(F)(F)F.c1cc(CN2C[C@@H]3OCCN(CC4CC4)[C@@H]3C2)n[nH]1	4.885
O=C(c1cc(COc2ccc3c(c2)OCO3)[nH]n1)N1CCCCO1	15.85
COc1cc(C(=O)Nc2nc(C)no2)ccc1C	102.2
Cc1[nH]ccc1C(=O)N(Cc1ccc(O)cc1)CC1CC1	103.8
CC(Cn1cccn1)NCc1csc(-c2ccc(F)cc2)n1 (stereo unspecified)	35.16
CC(C)Cn1ccnc1CNC(=O)N1CCCC1CN1CCOCC1 (stereo unspecified)	7.761
Cc1c(CN2CCOCC2)c(O)n(CCO)c(=O)c1C#N	-84.89

SMILES	Percent Effect [%]
CC(C)COCCCNC(=O)c1cccnc1N1CCOCC1	3.314
O=C(NCCCO)Nc1cnc2cc(Cl)ccc2c1O	81.69
O=C(c1nnn(-c2ccc(C(F)(F)F)cc2)n1)N1CCC(O)CC1	42.24
CC(=O)N1CC2(CCNCC2)c2cc(Cl)ccc21.Cl	63.2
CCc1nnc(CN(C)c2nccc(CCC(F)(F)F)n2)o1	6.8
COCc1noc(-c2ccc(N(C)Cc3ncccc3C)nc2)n1	3.239
COCCN1C(=O)C2(CCC(C(=O)Nc3cccc(C)c3)CC2)N=C1C (stereo unspecified)	23.11
CCOCC(=O)N1CCCn2c(nnc2Cn2cccc2)C1	-5.462
CC(C)Oc1cccc(C(O)CNC(=O)CCc2ccncc2)c1 (stereo unspecified)	31.72
CC(C)c1nnc2sc(CC3CN(Cc4ccccc4)CCO3)nn12 (stereo unspecified)	-19.21
CCNc1ncc(C(=O)NCc2cccc(OC(F)(F)F)c2)cn1	27.01
Cc1nn(C)c(N(C)C)c1CNCc1nnc2n1CCCCC2.Cl	67.58
COCc1nc2cc(NCc3ncc[nH]3)ccc2o1	107.7
Cc1nnsc1C(=O)NCc1nn(C2CCCC2)c2c1CCCC2	22.48
CC(=O)c1ccc(-n2c(C)cn(CCC(=O)NC(N)=O)c2=O)cc1	30.44
COC(=O)N1CCC(Nc2ccc(Cl)c(C#N)n2)C1 (stereo unspecified)	21.5
CCOC(=O)C(C)NC(=O)CCSc1ccc(F)cc1 (stereo unspecified)	72.72
Fc1cnc(N2CCC3(CC2)CC(OCc2cccnc2)CO3)nc1.O=C(O)C(F)(F)F.O=C(O)C(F)(F)F (stereo unspecified)	8.704
